Source: PubChem BioAssay AID1851 (National Center for Advancing Translational Sciences (NCATS), 2009)
Hit rate of the full screen: of about 16,000 compounds, about 5,800 (36%) were called active. Inconclusive results (about 23%) are left out. Calls follow the shape of the dose curve; as a rule, active = well fitted curve in the direction sought with a large enough effect; inconclusive = small, poorly fitted or top-dose-only effect, or effect the other way; inactive = no such curve, though single readings can be large or run the other way. The list shows a part of the results.

Target: Cytochrome P450 2C19 (Homo sapiens) (UniProt P33261)
Assay: Cytochrome panel assay with activity outcomes
Details: recombinant CYP, pro-luciferin dealkylation, luminescence, p450-cyp2c19; series mostly up to 57.1 µM; activity, negative = inhibition: at the top concentration
% is scaled to controls: 0 for no effect and ±100 for the full control effect.

Cytochrome P450 2C19 (Homo sapiens), sequence (P33261 whole entry, looked up): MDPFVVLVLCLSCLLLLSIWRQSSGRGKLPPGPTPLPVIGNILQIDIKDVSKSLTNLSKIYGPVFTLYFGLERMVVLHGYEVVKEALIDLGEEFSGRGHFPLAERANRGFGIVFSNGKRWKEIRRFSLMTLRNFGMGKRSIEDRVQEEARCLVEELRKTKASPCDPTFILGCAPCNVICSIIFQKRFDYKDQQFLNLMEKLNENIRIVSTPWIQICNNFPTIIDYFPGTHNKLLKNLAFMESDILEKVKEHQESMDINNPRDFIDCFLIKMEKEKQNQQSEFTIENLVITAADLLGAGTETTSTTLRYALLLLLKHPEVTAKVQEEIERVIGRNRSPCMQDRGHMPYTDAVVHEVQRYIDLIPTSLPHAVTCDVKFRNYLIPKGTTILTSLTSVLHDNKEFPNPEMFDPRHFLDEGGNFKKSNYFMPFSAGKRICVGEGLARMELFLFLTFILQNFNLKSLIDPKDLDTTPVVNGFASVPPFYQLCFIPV

AC50, inactive:
c1ccc(Nc2nc(-c3cccnc3)nc3ccccc23)cc1
COc1ccccc1N1CCN(CCN2C(=O)CC3(CCCC3)CC2=O)CC1

AC50, active:
CCCCN1C(=O)NC(NC(=O)c2ccco2)(C(F)(F)F)C1=O (centres undefined) 8.91 µM
Cn1nc(-c2ccc(N3CCOCC3)c(NS(=O)(=O)c3ccc(Cl)cc3)c2)c2ccccc2c1=O 0.708 µM
Cc1ccccc1-c1nccc(NCCN2CCOCC2)n1 10 µM
Cc1ccc(OCCCC(=O)NCc2ccco2)cc1 10 µM
O=[N+]([O-])c1cccc(-c2nc(-c3cccs3)c(-c3cccs3)[nH]2)c1 3.16 µM
CCCn1cnc2c(SCc3ccc(Cl)cc3)nc(N)nc21 0.501 µM
O=C(CCS(=O)(=O)c1cccs1)N1CCN(c2ccc(F)cc2)CC1 0.891 µM
Cc1ccc(OCCCn2c(=O)sc3ccccc32)cc1 0.708 µM
Cc1noc(C)c1-c1ccc2ncnc(NC3CCNCC3)c2c1 15.8 µM
CN(Cc1cc(Br)cc(Br)c1O)Cc1c(O)ccc2ccccc12 0.501 µM
CN(Cc1ccco1)c1ncnc2ccc(-c3ccccc3C(F)(F)F)cc12 3.16 µM
CCOc1[nH]n(-c2ccccc2)c(=O)c1C=Nc1ccc(Cl)cc1 8.91 µM
Cc1ccccc1OCC(=O)Nc1ccc(N2CCN(C(=O)C(C)C)CC2)c(Cl)c1 8.91 µM
O=[N+]([O-])c1ccc(/C=N/N/C(=N/c2ccccn2)c2ccccn2)cc1 28.2 µM
CCOC(=O)c1c(CC(C)C)csc1NC=O 14.1 µM
CN(C)c1ccc(-c2nc(Nc3ccncc3)c3ccccc3n2)cc1 10 µM
O=C(CC1C(=O)NCCN1C(=S)Nc1ccccc1)Nc1ccc2c(c1)OCCO2 (centres undefined) 11.2 µM
Cc1ccc(SCCNC(=S)Nc2ccc(C)c(C)c2)cc1 3.16 µM
Cc1cc(C)cc(-n2nnnc2SCC(=O)Nc2nc(-c3ccc(Cl)cc3)cs2)c1 3.55 µM
Cc1csc(NC(=O)CNS(=O)(=O)c2cccs2)n1 14.1 µM
COc1cccc(-c2nccc(NCc3cccc(C)c3)n2)c1 6.31 µM
CC(C)[C@H](N)c1nnc(SC/C=C/c2ccccc2)o1 2 µM
CCOc1ccc(-c2nnc(-c3ccncc3)o2)cc1 0.112 µM
O=c1cnc2cnc(Oc3cccc(Cl)c3)nc2n1C1CC1 15.8 µM
CCCCC1(C)OC(=O)C(=Cc2ccc(N(CC)CC)cc2)C(=O)O1 (centres undefined) 10 µM
CC(=O)c1c(C(C)=O)c(C)n(NC(=O)c2ccncc2)c1C 0.2 µM
CCCn1nnc(NC(=O)Cc2ccccc2)n1 10 µM
c1csc(CNc2ncncc2-c2ccoc2)c1 15.8 µM
COc1ccc2[nH]cc(CCNc3cc(-c4ccccc4C(F)(F)F)ncn3)c2c1 10 µM
Cc1ccc(NC(=O)C2(NC(=O)c3cccc(N4C(=O)CSC4c4ccccc4)c3)CCCCC2)cc1 (centres undefined) 28.2 µM
CN(Cc1ccco1)c1ccnc(-c2cccnc2)n1 6.31 µM
c1ccc(CSCCc2ccncc2)cc1 0.1 µM
O=C(CCN1C(=O)C2C3C=CC(C3)C2C1=O)NCCN1CCCc2ccccc21 (centres undefined) 28.2 µM
Cc1cc(NCc2ccccn2)ccc1Br 2.82 µM
CO/N=C/c1ccc(N2CCN(C(=O)c3ccc(Cl)cc3Cl)CC2)c([N+](=O)[O-])c1 5.01 µM
O=C(COc1cccc(NC(=O)c2cccc([N+](=O)[O-])c2)c1)c1ccc(Br)cc1 1.26 µM
COCCn1c(C)cc(C2=NNC(=Nc3ccc(F)cc3)SC2)c1C 6.31 µM
Cc1ccc(S(=O)(=O)NCCn2c(C)cc3ccccc32)cc1 1 µM
O=C(N/N=C/c1ccc([N+](=O)[O-])o1)c1cc(-c2ccncc2)nc2ccccc12 2.82 µM
CCOC(=O)CSC1=C(C#N)C(c2sccc2C)CC(=O)N1 (centres undefined) 7.94 µM
COC(=O)c1nn(-c2ccc(OC)cc2)c(=O)cc1Oc1cccc(Cl)c1 14.1 µM
Cc1c(NC(=O)CCCOc2ccccc2)cccc1[N+](=O)[O-] 2.51 µM
Cc1oc(-c2ccccc2F)nc1CSCC(=O)NCc1ccc2c(c1)OCO2 1.78 µM
Cc1ccc(S(=O)(=O)Nc2cc(=O)[nH]c3c2CCC3)cc1 0.631 µM
CC(C)(C)C(=O)[C@H]1[C@H](c2ccccc2)[C@@]2(N=C(c3ccccc3)OC2=O)C2c3ccccc3C=NN21 (some centres undefined) 1.12 µM
CCOC(=O)CC(Nc1nc(N2CCOCC2)nc(N2CCOCC2)n1)c1ccccc1Cl (centres undefined) 3.16 µM

activity, negative = inhibition, inactive:
CC(=O)OC[C@H]1O[C@@H](O/N=C(\C)CCN2CCCc3nc(C)c(C)cc32)[C@H](OC(C)=O)[C@@H](OC(C)=O)[C@H]1OC(C)=O -24.1% [at 11.4 µM]
COc1ccc(/C(C)=N/NC(=O)c2ccc(N(C)C)cc2)cc1 22.2%
COc1cccc(Cn2c(=O)c(-c3ccccc3)nc3cnc(N4CCN(C)CC4)nc32)c1 -13.9%
c1ccc(Nc2ncnc3ccc(-c4ccc5c(c4)OCO5)cc23)cc1 -41.2%
CC(=O)NCCNc1nc(-c2ccccc2C(F)(F)F)nc2ccccc12 -28.8%
Cc1ccccc1OCC(=O)NC(=S)Nc1ccc(Br)c(C)n1 -10.9%
O=C(c1ccco1)N1CCN(c2cc(=O)n(C3CCCCC3)c(=O)[nH]2)CC1 -38.6%
O=C(Nc1cccc(F)c1)N1CC2(CCN(C(=O)c3cc(C(F)(F)F)cc(C(F)(F)F)c3)CC2)C1 -18.1%
O=C(CCc1ccccc1)NNC(=O)c1ccco1 -17.8%
COCCNc1nc(-c2c(C)noc2C)nc2ccccc12 -17.6%
C[C@@H](c1ccccc1)N1C(=O)[C@H]2[C@H]3[C@H](O)[C@H](O)C/C(=N/OCc4ccccc4)[C@@H]3CC[C@@H]2C1=O -24.2% [at 11.4 µM]
COc1ccccc1CN1CC[C@@]2(CCCN(S(=O)(=O)c3ccccc3)C2)C1 -26.9%
Clc1ccc2c(N3CCC(CCC4CCN(c5ncnc6cc(Cl)ccc56)CC4)CC3)ncnc2c1 -1.06% [at 11.4 µM]
CCOc1ccccc1Nc1ccc(N)cc1S(=O)(=O)O -16.1% [at 11.4 µM]
CO[C@@H]1/C=C\O[C@]2(C)Oc3c(C)c(O)c4c(O)c(cc(O)c4c3C2=O)NC(=O)/C(C)=C\C=C/[C@H](C)[C@@H](O)[C@H](C)[C@H](O)[C@H](C)[C@H](OC(C)=O)[C@@H]1C -13.1% [at 11.4 µM]
COc1ccc(C(=O)N2CCC[C@@]3(CCN(Cc4cc(C(F)(F)F)cc(C(F)(F)F)c4)C3)C2)cc1 13.4%
C[C@@]12CCC(=O)C=C1CC[C@@H]1[C@@H]2[C@H](O)C[C@]2(C)[C@@H]1CC[C@]2(O)C(=O)CO 16.8% [at 25.6 µM]
O=C(NC[C@@H](O)CO)c1c(I)c(C(=O)NC[C@@H](O)CO)c(I)c(N(CCO)C(=O)CO)c1I 8% [at 25.6 µM]
CC(=O)N1CCC2(CC1)CN(c1ccncc1)C2 30.5%
CN(C)c1ccc(-c2nc(NC3CCNCC3)c3ccccc3n2)cc1 -7.38%
COc1ccc2cc(CCC(C)=O)ccc2c1 -42.2% [at 25.6 µM]
Cc1ccccc1-c1nc(N2CCNCC2)c2ccccc2n1 -21.6%
CCC[C@H]1C(=O)N2C(N(C)C)=Nc3ccc(C)cc3N2C1=O -39.6% [at 25.6 µM]
NNC(=O)[C@@H](O)[C@H](O)[C@H](O)CO 16% [at 11.4 µM]
CCSc1nc2nc(C)cc(C)n2n1 -1.22%
CN1CCN(c2ncc3nc(-c4cc(F)cc(F)c4)c(=O)n(CCc4ccccc4)c3n2)CC1 -7.74%
COC(=O)[C@H]1C[C@@H]1[C@H](NC(=O)c1cccnc1)c1ccccc1 -11.7%
CO[C@H]1COC(=O)C/C=C\[C@@H](C)COC(=O)[C@@H](C)NC(=O)C/C=C\[C@@H]1C 16.7% [at 11.4 µM]
Cc1ccccc1OCC(=O)Nc1sc(C(=O)Nc2cccc(C)c2C)c(C)c1C#N 4.91%
CCOC(=O)c1sc2c(c1C)c(=O)c(C(=O)OCC)cn2CC -25.8%
CCOc1ccc(-c2c[n+](=O)c3c(n2[O-])CCCC3)c(OCC)c1 -9.98%
COc1cc(C(=O)Nc2nc3ccc4nc(C)sc4c3s2)cc(OC)c1OC 4.14%
O=C(O)c1c(-c2c3ccc(=O)cc-3oc3cc(O)ccc23)cc2ccccc2c1-c1ccccc1 25.6% [at 11.4 µM]
CCCC(=O)Nc1nnc(CCN2CCCCC2)s1 -9.25%
Cc1ccc(S(=O)(=O)NC(=O)c2cccn2C)cc1 7.77%
Cc1ncc(COP(=O)(O)O)c(C)c1O 11.9% [at 11.4 µM]
CO[C@@H]1COC(=O)[C@H](Cc2ccccc2)NC(=O)C/C=C\[C@@H](C)[C@H](OC)COC(=O)[C@@H](C)NC(=O)C/C=C\[C@H]1C 10.6% [at 11.4 µM]
O=C(NCc1ccco1)c1ccc2c(=O)n(-c3ccccc3)c(=S)[nH]c2c1 -24.2%
CCCCN1CCC(CCC(=O)c2cc(Cl)c(N)cc2OC)CC1 -9.04%
CN(C)c1cc[n+](CC(=O)Nc2cc(C(F)(F)F)ccc2Cl)cc1 -23.1%
CC[C@@]1(O)C(=O)COc2c1cc1n(c2=O)Cc2c-1nc1cccc(C(C)C)c1c2[Si](C)(C)C 27.7%
CCOc1ccccc1CNCCN1CCOCC1 6.81%
CCOC(=O)c1c(NC(C)=O)sc2c(OC)cccc12 -21.9%
COc1cc(N)c(Cl)cc1C(=O)OCCCN1CCCCC1 -22.8%
CNC(=O)[C@@H]1O[C@@H](n2cnc3c(NCc4ccc(N)cc4)ncnc32)[C@@H](O)[C@H]1O 20.5%
C#CCCCO/N=C1/C[C@@H](O)[C@@H](O)[C@@H]2[C@@H]3C(=O)N(C4CCCCC4)C(=O)[C@H]3CC[C@@H]12 -32.2% [at 11.4 µM]
